Results from PubChem BioAssay AID1852 (Sanford-Burnham Center for Chemical Genomics, 2009).
About 1,100 (44%) of roughly 2,500 compounds were called active.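 How the source made its calls: active means inhibition above 50% at 4 µM in the single-point screen; inactive means inhibition of 50% or less.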 So high a share suggests a set chosen from earlier hits. The list shows a part of the results.

experiment: blockers of TNF-a NF-kB luciferase induction – cell-based, HEK293T NF-kB-Luc, luminescence, selectivity assay for NOD1/NOD2 signaling inhibitor project, primary screen (AID 1852); details: TNF-a induced, 14 h, at 4 µM, hits give high values

inhibition, active:
Cc1sc2nc(CSc3ccccc3)nc(N3CCC(C(N)=O)CC3)c2c1C 53.5%
COc1ccccc1C(=O)Nc1nc2ccccc2[nH]1 82.8%
COc1ccccc1CNc1ncnc2sccc12 54.1%
Cc1nc(SCC(=O)Nc2nc3ccccc3s2)c(C#N)c(C)c1C 61.7%
O=S(=O)(Nc1nc2ccccc2nc1N1CCN(c2ccccc2F)CC1)c1ccc(Cl)cc1 86.2%
CCCCCCCCCCn1c2c(c(=N)c3c1CCC3)CCC2 78.4%
Cc1ccc(NC(=O)c2ccccc2NS(=O)(=O)c2ccc(F)cc2)cc1S(=O)(=O)N1CCCCC1 81.2%
C/C(=N\NC(=O)c1ccc(Cl)c(Cl)c1)c1ccccn1 102%
CC(C)(C)c1cc(NC(=O)CCl)n(-c2ccccc2)n1 52.2%
CCOc1ccc2c(c1)C(=NNC(=O)c1ccncc1)c1cc(OCC)ccc1-2 106%
CC1=C(C(=O)OCc2ccc3c(c2)OCO3)C(c2ccc(O)c([N+](=O)[O-])c2)NC(=O)N1 (configuration not stated) 58%
Cc1cccc(NC(=S)N/N=C/c2ccc([N+](=O)[O-])s2)c1 106%
COc1ccc(-c2cn[nH]c2-c2ccc(O)cc2O)cc1 51%
Cc1ccc(S(=O)(=O)Nc2ccccc2/C=N/c2nc3ccccc3n2C)cc1 89.4%
Nc1[nH]n2c(=O)cc(-c3ccccc3)nc2c1N=Nc1ccccc1 64.7%
COc1cc(/C=C2\CC(C(C)(C)C)C/C(=C\c3cc(OC)c(OC)c(OC)c3)C2=O)cc(OC)c1OC (configuration not stated) 87.2%
Cc1ccc(NS(=O)(=O)c2cc([N+](=O)[O-])ccc2NNC(=S)Nc2cc(C)ccc2C)c(C)c1 77.3%
C/C(=N\NC(=O)COc1ccccc1-c1ccccc1)c1ccccn1 106%
CC1=Nc2ccccc2/C1=C/c1sc(=N)n(-c2nccs2)c1O 99.2%
O=C(N/N=C/c1ccccn1)c1cc([N+](=O)[O-])cc([N+](=O)[O-])c1 96.4%
COc1cc(OC)cc(C(=O)Nc2nc(-c3ccccc3)c(-c3ccccc3)o2)c1 78.7%
O=C(NCc1cccnc1)/C(=C/c1ccc(-c2cccc(Cl)c2)o1)S(=O)(=O)c1ccccc1 99.5%
CCc1nnc(NC(=O)c2ccc(Cl)c(S(=O)(=O)N3CCc4ccccc43)c2)s1 53.5%
CCCCN(C)S(=O)(=O)c1ccc(C(=O)Nc2nnc(-c3cccs3)o2)cc1 55.8%
COCCOC(=O)c1[nH]c2c(c1C)C(=O)CC(c1cc(OC)c(OC)c(OC)c1)C2 (configuration not stated) 58.3%
COc1cccc(-c2coc3c(C)c4oc(=O)c(CCC(=O)O)c(C)c4cc23)c1 69.3%
C=CC[n+]1c(-c2ccc(C)cc2)csc1Nc1ccc(NC(C)=O)cc1 99.4%
COc1cc(NS(=O)(=O)c2ccc3ccccc3c2)c2ncccc2c1 55.6%
O=[N+]([O-])c1cc([N+](=O)[O-])c2oc(-c3ccccc3)c(Br)c2c1O 66%
CC(Nc1ncnc2ccccc12)c1ccccc1 (configuration not stated) 83.3%
O=C(CN1C(=O)c2ccccc2S1(=O)=O)c1ccc2c(c1)OCCO2 95%
CCOc1cccc(-c2c(C(=O)N/N=C(\C)c3ccccn3)nnn2-c2nonc2N)c1 66.7%
O=c1oc2ccc(Br)cc2cc1S(=O)(=O)c1ccc(F)cc1 68%
O=C(N/N=C(\c1ccccc1)c1cccnc1)c1cccc(F)c1 102%
Cc1ccc(NC(=O)CSc2nn(-c3ccccc3)c(=S)s2)cc1S(=O)(=O)N(C)C 72.3%
Cc1sc2ncnc(Sc3nnnn3-c3ccccc3)c2c1C 89.8%
COc1ccc(NC(=O)/C(Cl)=C(/Cl)S(=O)Cc2ccccc2Cl)cn1 (configuration not stated) 98.2%
CCOC(=O)c1c(N2C(=O)Nc3cc(Cl)c(Cl)cc3N2O)sc2c1CCCCC2 75.5%
O=C(N/N=C/c1cccc2cccnc12)c1ccccc1O 53.1%
O=S(=O)(Nc1ccc(O)c2ccccc12)c1ccc(Br)cc1 101%

inhibition, inactive:
COc1ccc(-c2cc(C(=O)NCCCN3CCOCC3)on2)cc1OC 6%
O=C(CNc1cccc2ccccc12)N/N=C/c1ccc([N+](=O)[O-])o1 34%
Cn1cccc1Cc1nnc(SCC(=O)Nc2cccc(F)c2)n1-c1ccc(F)cc1 -4.7%
Nc1ncnc(Nc2ccccn2)c1[N+](=O)[O-] 22.8%
Cc1ccc(OCc2nnc(SC3CCc4ccccc4C3=O)n2C)cc1 (configuration not stated) 17.5%
O=C(N/N=C/c1ccccn1)c1ccc(Cl)cc1 -21.2%
C#CC(C)(C)NC(=O)CSc1nc2c(c(=O)n(C)c(=O)n2C)n1CCCC 24.1%
CCC(C(=O)Nc1cccnc1)c1ccccc1 (configuration not stated) 3.6%
CC1CCCCC1NC(=O)/C(C#N)=C/C=C/c1ccccc1[N+](=O)[O-] (configuration not stated) 47.1%
CCOC(=O)C1CCCN(C(=O)c2ccc3c(=O)n(CCOC)c(=S)[nH]c3c2)C1 (configuration not stated) 21.6%
Cc1ccc(NC(=O)C2CCN(c3ncnc4c3nc3n4CCCCC3)CC2)cc1Cl 31.7%
Cc1ccccc1CS(=O)(=O)c1nnc([C@H](CC(C)C)NC(=O)OC(C)(C)C)o1 35%
CCCOC(=O)c1ccc(Oc2cn[nH]c2-c2ccc(O)cc2O)cc1 17.1%
C/C(=N\NC(=O)c1cc(Cl)ccc1O)c1ccc(Br)s1 48%
COc1ccc(-c2csc3ncnc(N4CCN(c5ccccc5[N+](=O)[O-])CC4)c23)cc1 -57.1%
CC(C)(C)c1ccc(-c2noc(CCC(=O)NCc3ccco3)n2)cc1 44.3%
CCn1c(SCC(=O)Nc2ccc(OC)cc2)nc2nc3c(cc2c1=O)CCCC3 -16.7%
COc1cc(C)c(Br)cc1S(=O)(=O)NCc1ccncc1 30.4%
O=[N+]([O-])c1cccc(/C=N\N=C2c3ccccc3-c3ccccc32)c1O 7.7%
COc1ccc(N2CCN(C(=O)CCC(=O)N3CCOc4ccc(C)cc43)CC2)cc1 40.5%
Cc1ccc(NCC(=O)N/N=C\c2ccc([N+](=O)[O-])o2)cc1 35.7%
CCOC(=O)c1sc2ccccc2c1OC(=O)c1ccc(C)cc1 17.4%
NS(=O)(=O)c1ccc(NC(=O)c2cc(Cl)ccc2Cl)cc1 14.7%
Cc1cccc(C(=O)Nc2scc(CC(C)C)c2C(=O)O)c1 -33.5%
Cn1nccc1C(=O)NC1CCCc2c1cnn2-c1ccc(F)cc1F (configuration not stated) 39.9%
CC(=O)c1c(C)n(-c2ccc(Cl)cc2)c2ccc(O)cc12 12.3%
COc1ccc(C(C(=O)NC2CCCCC2)N(C(=O)CCl)c2ccc(C)cc2)cc1 (configuration not stated) 37%
CS(=O)(=O)c1ccc(Sc2nc3ccccc3s2)c([N+](=O)[O-])c1 -1.5%
Cc1ccc(OC(F)F)c(NC(=O)Nc2cccc(C(F)(F)F)c2)c1 8.9%
O=C(C(Cl)Cl)N1c2ccccc2OCC1c1ccccc1 (configuration not stated) 37.8%
COc1ccc(C(=O)Nc2sc3c(c2C(=O)NCc2ccco2)CCCC3)cc1OC -42.2%
O=C(Nc1cc(S(=O)(=O)Nc2ccccc2Cl)ccc1O)c1cc2c(s1)CCCC2 36.1%
COC(=O)c1ccc(NC(=O)c2ccccc2NS(=O)(=O)c2ccccc2)cc1 32.6%
Cc1nc(N2CCN(c3ccccn3)CC2)c2c(C)c(C(=O)N3CCN(c4ccc(F)cc4)CC3)sc2n1 -51.2%
COc1ccc(N2CCN(c3cc(=O)n(Cc4ccc(F)cc4)c(=O)[nH]3)CC2)cc1 6.1%
CS(=O)(=O)N1CCC(C(=O)Nc2cccc(Cl)c2)CC1 4.2%
CCCOC(=O)c1[nH]c2c(c1C)C(=O)CC(c1cc(OC)c(OC)c(OC)c1)C2 (configuration not stated) 40.2%
COc1cc2c(cc1OC)C(c1ccc(-c3cc(Cl)ccc3Cl)o1)=NCC2 26.5%
Cc1cc(OCC(=O)Nc2ccncc2)cc(C)c1Cl 41%
Cc1cccc(NC(=O)C2CCN(S(=O)(=O)c3ccc4c(c3)NC(=O)CO4)CC2)c1 11.7%
CCOC(=O)CSc1n[nH]c(NC(=O)CC)n1 -7.7%
O=C(c1cc(COc2ccc3ncccc3c2)on1)N1CCCCCC1 31.2%
O=C(Nc1ccc(Oc2cccnc2)cc1)C1CCN(Cc2cc(Cl)ccc2O)CC1 47.8%
CCN1CCN(Cc2ccc(NC(=O)c3ccc(C)c(NC(=O)C(=O)c4c[nH]c5ccccc45)c3)cc2C(F)(F)F)CC1 26.4%
CCCCOC(=O)c1[nH]c2c(c1C)C(=O)CC(c1cc(OC)c(OC)c(OC)c1)C2 (configuration not stated) 47.1%
COc1ccc(OC)c(-c2csc(NC(=O)C3=NNC(=O)CC3)n2)c1 37.1%
COc1ccc(-c2nnc(NC(=O)c3ccc([N+](=O)[O-])o3)o2)c(OC)c1 49.5%
CCOc1ccc(C(=O)C(CCC(CN(C)C)C(=O)c2ccc(OCC)cc2)CN(C)C)cc1 (configuration not stated) 12.6%
C=C(CCC(=O)c1ccccc1)C(=O)c1ccccc1 -0.6%
O=c1oc2ccccc2c(Nc2cc3ccccc3cc2O)c1[N+](=O)[O-] -0.3%
CC(C)NC(=S)NC(c1ccccc1)(c1ccccc1)c1ccccc1 19.3%
CCOc1ccc(C(=O)/C=C/c2cc(OC)c(OC)c(OC)c2)cc1 9.7%
CC(=O)O[C@]1(C(C)=O)CC[C@H]2[C@@H]3C=CC4=CC(=O)C=C[C@]4(C)[C@H]3CC[C@@]21C 32.7%
COc1ccc(-c2cc(C)no2)cc1S(=O)(=O)N1CCN(c2ccccc2F)CC1 49.7%
C=CCn1c(C)c(/C=C/c2cc[n+](C)cc2)c2ccccc21 12%
Cc1ccc(CSc2nc(-c3ccccc3)c(C#N)c(=O)[nH]2)cc1 -18%
Cc1cccc(C(=O)Nc2sc3c(c2C(=O)O)CCCC3)c1 -8.5%
